Source: PubChem BioAssay (NCATS)
Inconclusive results are not listed. Entries that show only a call come without a potency. Unmarked numbers belong to inactive results. Active and inactive are the calls of the source. Unless noted, the call rests on the fitted dose curve; in most records, active means well fitted curve in the direction sought with a large enough effect; inconclusive means small, poorly fitted or top-dose-only effect, or another doubt; inactive means no such curve, though single readings can be large; an effect the other way counts as inactive or inconclusive.

How the values were obtained:
[1] = target: Aldehyde dehydrogenase, mitochondrial (Homo sapiens) (UniProt P05091); experiment: qHTS for Inhibitors of the Aldehyde Dehydrogenase Family (ALDH2) Validation screens (AID 2061302; active means well fitted inhibition curve with a large enough effect; title and protocol of this record describe different tests; further: potency means the concentration at half of the fitted maximal effect); settings: ALDH inhibition qHTS; series mostly up to 42.6 µM
[2] = target: Aldehyde dehydrogenase, mitochondrial (Homo sapiens) (UniProt P05091); experiment: qHTS for Inhibitors of the Aldehyde Dehydrogenase Family (ALDH2) Confirmatory screens (AID 2061303; active means well fitted inhibition curve with a large enough effect; title and protocol of this record describe different tests; further: nearly all actives have a fitted effect of over 45% in size; further: potency means the concentration at half of the fitted maximal effect); settings: ALDH inhibition qHTS; series mostly up to 45.4 µM
[3] = qHTS for Inhibitors of the Aldehyde Dehydrogenase Family (ALDH1A2, ALDH1A3, ALDH2, ALDH3A1) (AID 2061307); settings: ALDH inhibition qHTS; series mostly up to 50.3 µM; further: nearly all actives have a fitted effect of over 50% in size; on potency: test system not described further here; potency means the concentration at half of the fitted maximal effect
[4] = target: Retinaldehyde dehydrogenase 3 (Homo sapiens) (UniProt P47895); experiment: qHTS for Inhibitors of the Aldehyde Dehydrogenase Family (ALDH1A3) Confirmatory screens (AID 2061311); settings: ALDH inhibition qHTS; series mostly up to 46 µM; further: nearly all actives have a fitted effect of over 60% in size; further: potency means the concentration at half of the fitted maximal effect
[5] = target: Retinal dehydrogenase 2 (Homo sapiens) (UniProt O94788); experiment: qHTS for Inhibitors of the Aldehyde Dehydrogenase Family (ALDH1A2) Confirmation screens (AID 2061314); settings: ALDH1A2 enzyme inhibition qHTS confirmation; series mostly up to 45.9 µM; further: nearly all actives have a fitted effect of over 65% in size; further: potency means the concentration at half of the fitted maximal effect
[6] = target: Retinaldehyde dehydrogenase 3 (Homo sapiens) (UniProt P47895); experiment: qHTS for Inhibitors of the Aldehyde Dehydrogenase Family (ALDH1A3) Primary screen (AID 2061315); settings: ALDH inhibition qHTS; series mostly up to 56 µM
[7] = target: Aldehyde dehydrogenase 1A1 (Homo sapiens) (UniProt P00352); experiment: qHTS for Inhibitors of the Aldehyde Dehydrogenase Family (ALDH1A1) Confirmatory screens (AID 2061316); settings: ALDH inhibition qHTS; series mostly up to 47.3 µM; further: nearly all actives have a fitted effect of over 65% in size; further: potency means the concentration at half of the fitted maximal effect
[8] = target: Cellular tumor antigen p53 (Homo sapiens) (UniProt P04637); experiment: Primary qHTS for small molecule compounds that upregulate eGFP-tagged delta133p53alpha (in C-terminal) cells. (AID 2060324); settings: NCI-H358 delta133p53alpha-eGFP (C-terminal tag), GFP fluorescence imaging, 24 h; series mostly up to 57.5 µM
In short: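 In this qHTS, GFP-tagged delta133p53alpha levels are measured in fixed NCI-H358 cells after 24 h compound exposure at 37 °C. The cells are pre-induced with 100 ng/ml doxycycline, and signal is normalized to DMSO-treated wells as 0%.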

[9] = target: Retinaldehyde dehydrogenase 3 (Homo sapiens) (UniProt P47895); experiment: qHTS for Inhibitors of the Aldehyde Dehydrogenase Family (ALDH1A3) Validation screen (AID 2061312); settings: ALDH1A3 enzyme inhibition qHTS validation, fluorescence; series mostly up to 84.7 µM; further: nearly all actives have a fitted effect of over 45% in size
[10] = target: Aldehyde dehydrogenase, mitochondrial (Homo sapiens) (UniProt P05091); experiment: qHTS for Inhibitors of the Aldehyde Dehydrogenase Family (ALDH2) Primary screen (AID 2061308); settings: ALDH2 enzyme inhibition qHTS, 1536-well; series mostly up to 56 µM; further: nearly all actives have a fitted effect of over 55% in size; further: potency means the concentration at half of the fitted maximal effect
[11] = BET inhibitor-based combinations targeting novel dependencies in MECOM-rearranged (r) AML: MV-4-11 cell line (AID 2202233); settings: MV-4-11 AML viability, CellTiter-Glo luminescence, 48 h; series mostly up to 46 µM; further: nearly all actives have a fitted effect of over 45% in size; further: potency means the concentration at half of the fitted maximal effect
In short: (§1)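 Luminescent ATP readout (CellTiter-Glo, 15 min at room temperature) after 48 hr drug exposure gave viability. Dose-response curves, normalized to DMSO and empty-well controls, were summarized as area under the curve and its mean-centred Z-score.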

[12] = BET inhibitor-based combinations targeting novel dependencies in MECOM-rearranged (r) AML: HNT-34 cell line (AID 2202234); settings: HNT-34 AML viability, CellTiter-Glo luminescence, 48 h; series mostly up to 46 µM; further: nearly all actives have a fitted effect of over 35% in size; further: potency means the concentration at half of the fitted maximal effect
In short: as §1

[13] = BET inhibitor-based combinations targeting novel dependencies in MECOM-rearranged (r) AML: AML-191 cell line (AID 2202236; further: nearly all actives have a fitted effect of over 35% in size); settings: AML-191 viability, CellTiter-Glo luminescence, 48 h; series mostly up to 46 µM
In short: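 Luminescent ATP readout (CellTiter-Glo) after 48 hr drug exposure gives viability. Curves span 11 concentrations and are normalized to DMSO and empty wells. Activity is reported as area under the curve and its Z-transform within each cell line.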

Cellular tumor antigen p53 (Homo sapiens), sequence (P04637 whole entry, looked up): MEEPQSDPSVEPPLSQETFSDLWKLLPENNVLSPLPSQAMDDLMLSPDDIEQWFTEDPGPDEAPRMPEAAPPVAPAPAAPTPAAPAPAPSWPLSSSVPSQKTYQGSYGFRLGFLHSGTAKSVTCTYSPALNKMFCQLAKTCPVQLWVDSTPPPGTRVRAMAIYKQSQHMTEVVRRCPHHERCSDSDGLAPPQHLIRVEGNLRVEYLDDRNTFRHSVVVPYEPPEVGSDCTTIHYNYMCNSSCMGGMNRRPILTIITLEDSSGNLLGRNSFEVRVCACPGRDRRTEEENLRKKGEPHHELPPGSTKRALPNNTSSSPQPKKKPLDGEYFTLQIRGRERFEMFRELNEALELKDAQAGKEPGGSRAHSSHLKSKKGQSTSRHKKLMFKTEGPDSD

SMILES: CC(C)(C)OC(=O)N1CCN(c2cnc(NCc3ccc(-c4ccc(C#N)cc4)o3)nc2)CC1
- Potency [1]: 1.12 µM (active)
- Potency [2]: 2.24 µM (active)
- Potency [3]: 5.65 µM (active)
- Potency [4]: 15.8 µM (active)
- Potency [5]: 8.96 µM (active)
- Potency [6]: inactive
- Potency [7]: 10.1 µM (active)

SMILES: CCOC(=O)C1=C(C)NC(C)=C(C(=O)OC)C1c1cccc(Cl)c1Cl (centres undefined)
- Potency [8]: inactive
- Potency [1]: inactive
- Potency [9]: inactive

SMILES: Cc1cc2c(cc1Cl)N(C(=O)Nc1ccc(Oc3cccnc3C)nc1)CC2
- Potency [1]: inactive

SMILES: CCN(CC)CCNC(=O)c1ccc(N)cc1
- Potency [1]: inactive
- Potency [2]: inactive
- Potency [3]: inactive
- Potency [4]: inactive
- Potency [9]: inactive
- Potency [5]: inactive
- Potency [6]: inactive
- Potency [7]: inactive

SMILES: O=c1c(-c2ccc(O)cc2)coc2cc(O[C@@H]3O[C@H](CO)[C@@H](O)[C@H](O)[C@H]3O)cc(O)c12
- Potency [1]: inactive

SMILES: N#Cc1ccc(-c2ccc(CNc3ccc(N4CCC(C(F)(F)F)CC4)cc3)o2)cc1
- Potency [1]: 0.447 µM (active)
- Potency [2]: 0.0357 µM (active)
- Potency [3]: 0.712 µM (active)
- Potency [10]: inactive
- Potency [5]: inactive
- Potency [7]: 6.34 µM (active)

SMILES: CC(C)(C)OC(=O)N1CCN(c2ncc(NCc3ccc(-c4ccc(C#N)cc4)o3)cn2)CC1
- Potency [1]: 0.224 µM (active)
- Potency [2]: 0.1 µM (active)
- Potency [3]: 0.283 µM (active)
- Potency [10]: 100 nM (active)
- Potency [4]: 25.1 µM (active)
- Potency [5]: 12.6 µM (active)
- Potency [6]: inactive

SMILES: O=c1cc(-c2ccccc2F)[nH]c2cc3c(cc12)OCO3
- Potency [8]: inactive
- Potency [9]: inactive

SMILES: COc1cc(-c2coc3cc(OCc4ccccc4)c(OC)c(O)c3c2=O)cc(O)c1OC
- Potency [1]: inactive

SMILES: Cc1ccc(/C(=C\CN2CCCC2)c2ccccn2)cc1
- Potency [1]: inactive

SMILES: COc1ccc2c(c1)CCC1C2CC[C@@]2(C)C1CC[C@@H]2NCCCCCCN1C(=O)C=CC1=O (some centres undefined)
- Potency [8]: inactive
- Potency [1]: inactive
- Potency [9]: inactive

SMILES: CN1CCc2cc(Cl)c(O)cc2[C@@H](c2ccccc2)C1
- Potency [8]: inactive
- Potency [1]: inactive
- Potency [9]: inactive

SMILES: CC(C)(C)OC(=O)N1CCN(c2cccc(NCc3ccc(-c4ccc(C#N)cc4)o3)c2)CC1
- Potency [1]: 1.78 µM (active)
- Potency [2]: 1.12 µM (active)
- Potency [3]: 1.59 µM (active)
- Potency [10]: 282 nM (active)
- Potency [5]: inactive
- Potency [7]: 7.12 µM (active)

SMILES: COc1ccc(-c2coc3cc(O[C@@H]4O[C@H](CO)[C@@H](O)[C@H](O)[C@H]4O)ccc3c2=O)cc1
- Potency [1]: inactive

SMILES: C/C=C/CC(C)C(O)C1C(=O)NC(CC)C(=O)N(C)CC(=O)N(C)C(CC(C)C)C(=O)NC(C(C)C)C(=O)N(C)C(CC(C)C)C(=O)NC(C)C(=O)NC(C)C(=O)N(C)C(CC(C)C)C(=O)N(C)C(CC(C)C)C(=O)N(C)C(C(C)C)C(=O)N1C (centres undefined)
- Potency [8]: inactive
- Potency [10]: inactive
- Potency [9]: inactive
- Potency [6]: inactive

SMILES: CCN(CC)CCCC(C)Nc1ccnc2cc(Cl)ccc12 (centres undefined)
- viability, % of control [11]: 101% [at 8.46 µM]
- Potency [12]: 5.39 µM (active)
- viability (% of control) [13]: 95.1% [at 8.46 µM]

SMILES: CC(C)c1c(C(=O)Nc2ccccc2)c(-c2ccccc2)c(-c2ccc(F)cc2)n1CC[C@@H](O)C[C@@H](O)CC(=O)O
- Potency [11]: 5.74 µM (active)

SMILES: O=C1CCc2cc(OCCCCc3nnnn3C3CCCCC3)ccc2N1
- Potency [12]: inactive
- Potency [13]: inactive

SMILES: CC[N+](CC)(CC)CC
- Potency [1]: inactive
- Potency [9]: inactive

SMILES: CN(C)CCC(c1ccc(Br)cc1)c1ccccn1 (centres undefined)
- Potency [1]: inactive
- Potency [9]: inactive
